Reference: PubChem BioAssay AID1159580 (chemical genetic matrix, 2015)
Screen size: about 5,500 compounds; about 2,000 (36%) were called active. Not shown: some 18% with an inconclusive outcome. Rule as the data show it: active = normalized growth mostly below about 0.91 (no sharp cut-off); inconclusive = no clear call, values can overlap the other calls; inactive = mostly above about 0.92. Some of the results follow.

Test: chemical genetic growth profiling, strain panel (AID 1159580);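 also: tested at 20 µM; growth read once vehicle control cultures reached saturation at 30 °C; 1 = growth at the plate median or of vehicle wells; lower values mean less growth of the strain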
Details: S. cerevisiae deletion strains, growth OD

Measured: normalized growth

CC(=O)O[C@H]1C(=O)[C@@]2(C)C([C@H](OC(=O)c3ccccc3)[C@]3(O)C[C@H](O)C(C)=C1C3(C)C)[C@]1(OC(C)=O)CO[C@@H]1C[C@@H]2O (stereo partly specified)
inactive: locus YAL021C, strain ccr4, active compounds read low 0.974 | locus YAL026C, strain drs2, active compounds read low 0.983 | locus YAL030W, strain snc1, active compounds read low 1 | locus YBL061C, strain skt5, active compounds read low 1.02 | locus YBR009C, strain hhf1, active compounds read low 0.986 | locus YBR023C, strain chs3, active compounds read low 0.998 | locus YBR171W, strain sec66, active compounds read low 1 | locus YBR231C, strain swc5, active compounds read low 1 | locus YBR279W, strain paf1, active compounds read low 0.999 | locus YCL011C, strain gbp2, active compounds read low 1 | locus YCL016C, strain dcc1, active compounds read low 1.01 | locus YCL069W, strain vba3, active compounds read low 0.98 | locus YCR088W, strain abp1, active compounds read low 0.986 | locus YDL005C, strain med2, active compounds read low 1 | locus YDL040C, strain nat1, active compounds read low 0.999 | locus YDR001C, strain nth1, active compounds read low 0.99 | locus YDR069C, strain doa4, active compounds read low 1.02 | locus YDR137W, strain rgp1, active compounds read low 1.05 | locus YDR159W, strain sac3, active compounds read low 1.01 | locus YDR195W, strain ref2 0.946 | locus YDR297W, strain sur2, active compounds read low 0.977 | locus YDR334W, strain swr1, active compounds read low 0.969 | locus YDR335W, strain msn5, active compounds read low 0.993 | locus YDR392W, strain spt3, active compounds read low 0.985 | locus YEL003W, strain gim4, active compounds read low 0.991 | locus YEL037C, strain rad23, active compounds read low 0.983 | locus YEL061C, strain CIN8 (second series), active compounds read low 0.981 | locus YER015W, strain faa2, active compounds read low 1 | locus YER016W, strain bim1, active compounds read low 1.01 | locus YER111C, strain swi4, active compounds read low 1 | locus YER155C, strain BEM2 (second series), active compounds read low 1.01 | locus YFR010W, strain ubp6, active compounds read low 0.985 | locus YGL167C, strain pmr1, active compounds read low 1 | locus YGL173C, strain kem1, active compounds read low 0.998 | locus YGL227W, strain vid30, active compounds read low 0.992 | locus YGL240W, strain doc1, active compounds read low 1 | locus YGL253W, strain hxk2, active compounds read low 0.99 | locus YHR013C, strain ard1, active compounds read low 1 | locus YHR027C, strain rpn1, active compounds read low 1 | locus YHR030C, strain SLT2, active compounds read low 0.988 | locus YHR079C, strain IRE1, active compounds read low 0.995 | locus YHR142W, strain chs7, active compounds read low 0.984 | locus YJL092W, strain hpr5, active compounds read low 0.998 | locus YJL095W, strain BCK1 (second series), active compounds read low 0.995 | locus YJL095W, strain BCK1, active compounds read low 0.995 | locus YJL115W, strain asf1, active compounds read low 0.973 | locus YJL129C, strain trk1, active compounds read low 0.982 | locus YJL154C, strain vps35, active compounds read low 0.98 | locus YJL164C, strain tpk1, active compounds read low 1 | locus YJL166W, strain qcr8, active compounds read low 1 | locus YJR066W, strain TOR1, active compounds read low 0.94 | locus YKL160W, strain elf1, active compounds read low 1.01 | locus YKR026C, strain gcn3, active compounds read low 0.985 | locus YKR091W, strain srl3, active compounds read low 1.01 | locus YLL001W, strain dnm1, active compounds read low 1 | locus YLL026W, active compounds read low 0.999 | locus YLL041C, strain sdh2, active compounds read low 0.985 | locus YLR027C, strain aat2, active compounds read low 0.988 | locus YLR113W, strain HOG1, active compounds read low 1.01 | locus YLR221C, strain rsa3, active compounds read low 0.994 | locus YLR258W, strain gsy2, active compounds read low 0.999 | locus YLR262C, strain YPT6 (second series), active compounds read low 1 | locus YLR320W, strain mms22, active compounds read low 1.01 | locus YLR342W, strain FKS1, active compounds read low 1.01 | locus YLR357W, strain rsc2, active compounds read low 0.968 | locus YLR370C, strain arc18, active compounds read low 0.984 | locus YLR384C, strain iki3, active compounds read low 0.981 | locus YML120C, strain ndi1, active compounds read low 1.01 | locus YMR058W, strain fet3, active compounds read low 0.99 | locus YMR125W, strain sto1, active compounds read low 0.993 | locus YMR129W, active compounds read low 0.988 | locus YMR205C, strain PFK2, active compounds read low 0.989 | locus YMR231W, strain pep5, active compounds read low 1 | locus YNL071W, strain lat1, active compounds read low 0.979 | locus YNL183C, strain NPR1, active compounds read low 0.953 | locus YNL209W, strain ssb2, active compounds read low 0.987 | locus YNL248C, strain rpa49, active compounds read low 0.974 | locus YNL322C, strain KRE1 (second series), active compounds read low 1.01 | locus YNR049C, strain mso1, active compounds read low 1.01 | locus YOR001W, strain rrp6, active compounds read low 0.982 | locus YOR070C, strain gyp1, active compounds read low 0.987 | locus YOR080W, strain dia2, active compounds read low 0.993 | locus YOR083W, strain WHI5, active compounds read low 1.01 | locus YOR106W, strain vam3, active compounds read low 1.01 | locus YOR231W, strain MKK1, active compounds read low 0.973 | locus YOR265W, strain rbl2, active compounds read low 0.969 | locus YOR270C, strain vph1, active compounds read low 0.888 | locus YOR290C, strain snf2, active compounds read low 1.02 | locus YPL051W, strain arl3, active compounds read low 1.01 | locus YPL078C, strain atp4, active compounds read low 0.996 | locus YPL106C, strain sse1, active compounds read low 0.987 | locus YPL240C, strain hsp82, active compounds read low 0.995 | locus YPL256C, strain CLN2, active compounds read low 0.966

CC(=O)OC1C(=O)C2(C)C(O)CC3OCC3(OC(C)=O)C2C(OC(=O)c2ccccc2)C2(O)CC(OC(=O)C(O)C(NC(=O)c3ccccc3)c3ccccc3)C(C)=C1C2(C)C (stereo unspecified)
inactive: locus YCL061C, strain MRC1 (second series), active compounds read low 0.996 | locus YDR363W, strain ESC2, active compounds read low 0.984 | locus YER002W, strain NOP16, active compounds read low 1 | locus YMR307W, strain GAS1, active compounds read low 0.975 | locus YNL128W, strain TEP1, active compounds read low 1 | locus YNL197C, strain WHI3, active compounds read low 0.981 | locus YNL224C, strain SQS1, active compounds read low 1.03 | locus YPL241C, strain CIN2, active compounds read low 0.995
